Assay results taken from PubChem BioAssay (NCATS).
Results filed as inconclusive are left out. Activity calls are given as the source filed them. The call rests on the fitted dose curve; in most records, active means well fitted inhibition curve with a large enough effect; inconclusive means small, poorly fitted or top-dose-only effect; inactive means flat fitted curve, though single readings scatter.

Experiments:
Test in all cases: Cytotoxic Profiling of Annotated Libraries Using Quantitative High-Throughput Screening (AID 1296008); further: nearly all actives have a fitted effect of over 60% in size
Settings in all cases: Five cell lines viability, CellTiter-Glo ATP luminescence, 48-72 h; max response: active compounds read low
CRL-7250 = normal cell line; tested on: CRL-7250
How it was run: (§1)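 Cytotoxicity was measured as CellTiter-Glo ATP luminescence, read after 10 min at room temperature. Compound treatment of the cells lasted 48 or 72 hr at 37 degrees Celsius in a qHTS format.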

HEK293 = tested on: HEK293
How it was run: as §1

HaCat = tested on: HaCat
How it was run: as §1

KB-3-1 = tested on: KB-3-1
How it was run: as §1

NIH3T3 = tested on: NIH3T3
How it was run: as §1

Measured: max response
On the % scale 0 is the no-effect control and ±100 the full control effect.

CC(C)(O)c1ccc2c(c1)C(O)C[C@H]1[C@](C)(C(=O)O)CCC[C@]21C (stereo not given in full)
inactive: CRL-7250 1.1% | HEK293 0.619% | HaCat -7.52% | KB-3-1 | NIH3T3 4.86%

OCCc1ccc(O[C@@H]2O[C@H](CO)[C@@H](O)[C@H](O)[C@H]2O)cc1
inactive: CRL-7250 2.72% | HEK293 0.276% | HaCat -3.11% | KB-3-1 -1.98% | NIH3T3 2.39%

COC1CC(O[C@H]2CC[C@@]3(C)C(CCC4C3[C@H](OC(C)=O)[C@@H](OC(=O)/C=C/c3ccccc3)[C@]3(C)C(C(C)=O)CC[C@]43O)C2)OC(C)C1OC1CC(OC)C(OC2CC(OC)C(OC3OC(C)C(OC4OC(CO)C(O)C(O)C4O)C(OC)C3O)C(C)O2)C(C)O1 (stereo not given in full)
inactive: CRL-7250 -13.2% | HEK293 -13.6% | HaCat -18.9% | KB-3-1 -0.895% | NIH3T3 -9.54%

C[C@@H]1O[C@@H](O[C@H]2[C@@H]3C=CO[C@@H](O[C@@H]4O[C@H](CO)[C@@H](O)[C@H](O)[C@H]4O)[C@@H]3[C@@]3(CO)O[C@@H]23)[C@H](OC(=O)/C=C/c2ccc(O)c(O)c2)[C@H](O)[C@H]1O
inactive: CRL-7250 | HEK293 -5.61% | HaCat 1.24% | KB-3-1 6.2% | NIH3T3 -3.69%
